Assay results taken from PubChem BioAssay (Tox21).
Records with an inconclusive call do not appear. Active and inactive are the calls of the source. Unless noted, calls follow the shape of the dose curve; as a rule, active = well fitted curve in the direction sought with a large enough effect in the repeat runs; inconclusive = weak or mixed curves; inactive = no such curve, though single readings can be large; an effect the other way counts as inactive or inconclusive.

Legend:
[1] = qHTS assay to identify small molecule antagonists of the estrogen related receptor (ERR) signaling pathway from Tox21 library - cell viability counter screen (AID 1224834); also: nearly all actives have a fitted effect of over 30% in size
Method in brief: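 In this quantitative HTS format, ERR cells receive compounds in DMSO and are incubated for 17.5 h at 37 C. Live-cell protease activity is then detected with CellTiter-Fluor.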

[2] = target: Luciferin 4-monooxygenase (Photinus pyralis) (UniProt P08659); assay: qHTS assay to identify small molecule inhibitors of firefly luciferase (AID 1224835); also: nearly all actives have a fitted effect of over 25% in size
Chain of Luciferin 4-monooxygenase (Photinus pyralis) (P08659 whole entry, looked up): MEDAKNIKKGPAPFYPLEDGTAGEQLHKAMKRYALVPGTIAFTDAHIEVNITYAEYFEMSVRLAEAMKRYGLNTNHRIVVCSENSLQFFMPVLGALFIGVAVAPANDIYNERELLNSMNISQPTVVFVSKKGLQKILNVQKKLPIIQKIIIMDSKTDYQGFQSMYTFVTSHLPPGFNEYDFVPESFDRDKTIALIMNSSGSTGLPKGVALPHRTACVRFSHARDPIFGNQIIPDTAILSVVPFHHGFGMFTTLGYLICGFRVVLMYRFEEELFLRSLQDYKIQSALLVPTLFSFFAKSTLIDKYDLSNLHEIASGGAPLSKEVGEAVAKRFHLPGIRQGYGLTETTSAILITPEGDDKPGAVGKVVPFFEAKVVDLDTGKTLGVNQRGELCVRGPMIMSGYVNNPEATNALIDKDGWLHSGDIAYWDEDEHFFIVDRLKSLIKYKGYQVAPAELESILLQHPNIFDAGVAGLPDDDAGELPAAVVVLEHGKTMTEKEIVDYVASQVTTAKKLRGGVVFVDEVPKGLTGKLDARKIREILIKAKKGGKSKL
Method in brief: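 Inhibition of purified Photinus luciferase is measured by luminescence. Substrate levels (D-luciferin, ATP) sit at their KM values. Each compound is tested in a concentration series.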

[3] = qHTS assay to identify small molecule agonists of the constitutive androstane receptor (CAR) signaling pathway - cell viability counter screen (AID 1224836); also: nearly all actives have a fitted effect of over 45% in size
Method in brief: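 Fluorescence from CellTiter-Fluor indicates live cells after 23 h exposure. The human hepatoma line expresses hCAR and a CYP2B6-2.2kb reporter. Incubation medium contains 0.75 uM PK11195 (final).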

[4] = qHTS assay to identify small molecule antagonists of the constitutive androstane receptor (CAR) signaling pathway - cell viability counter screen (AID 1224837); also: nearly all actives have a fitted effect of over 45% in size
Method in brief: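 In quantitative HTS format, compounds at 15 concentrations were applied to HepG2 cells double-transfected with hCAR and CYP2B6-2.2kb under 50 nM CITCO stimulation; live-cell protease activity was read after 23 hr via CellTiter-Fluor.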

[5] = target: Nuclear receptor subfamily 1 group I member 3 (Homo sapiens) (UniProt Q14994); assay: qHTS assay to identify small molecule antagonists of the constitutive androstane receptor (CAR) signaling pathway (AID 1224838); also: nearly all actives have a fitted effect of over 40% in size
Chain of Nuclear receptor subfamily 1 group I member 3 (Homo sapiens) (Q14994 whole entry, looked up): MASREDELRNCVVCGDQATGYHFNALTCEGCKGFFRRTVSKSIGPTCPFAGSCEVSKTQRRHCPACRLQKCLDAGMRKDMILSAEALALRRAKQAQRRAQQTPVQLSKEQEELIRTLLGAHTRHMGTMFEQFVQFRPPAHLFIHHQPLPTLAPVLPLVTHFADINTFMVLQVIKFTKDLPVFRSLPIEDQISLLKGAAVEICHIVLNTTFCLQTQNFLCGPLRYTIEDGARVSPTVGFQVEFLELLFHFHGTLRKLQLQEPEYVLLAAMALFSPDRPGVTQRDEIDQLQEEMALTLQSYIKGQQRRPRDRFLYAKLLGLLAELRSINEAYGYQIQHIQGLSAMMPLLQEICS
Method in brief: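 CITCO-stimulated (50 nM final) HepG2 cells stably transfected with hCAR and CYP2B6-2.2kb luciferase were exposed to compounds at 15 concentrations for 24 h at 37 C/5% CO2. A luciferase reagent was added and luminescence recorded after 30 min.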

[6] = target: Nuclear receptor subfamily 1 group I member 3 (Homo sapiens) (UniProt Q14994); assay: qHTS assay to identify small molecule agonists of the constitutive androstane receptor (CAR) signaling pathway (AID 1224839);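 also: HepG2 cells stably carrying human CAR and a CYP2B6 luciferase reporter; nearly all actives have a fitted effect of over 15% in size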
Method in brief: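 Stable hCAR/CYP2B6-2.2kb HepG2 line in DMEM with 10% FBS; compounds (15 concentrations) and 0.75 uM PK11195 final, 24 h at 37 C/5% CO2, then ONE-Glo luminescence after 30 min.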

[7] = qHTS assay to identify small molecule antagonists of the estrogen related receptor signaling pathway with the pleiotropic PPARgamma coactivator (PGC) from Tox21 10K library - cell viability counter screen (AID 1224840; active = well fitted cell-killing curve with a large enough effect in the repeat runs, not every such curve was filed as active; also: nearly all actives have a fitted effect of over 40% in size)
Method in brief: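 Viability counter screen, PGC/ERR cells: 17.5 h compound exposure at 37 C, CellTiter-Fluor fluorescence endpoint.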

[8] = target: Thyrotropin receptor (Homo sapiens) (UniProt P16473); assay: qHTS assay to identify small molecule agonists of the thyroid stimulating hormone receptor (TSHR) signaling pathway (AID 1224843; calls by dose curve; also: nearly all actives have a fitted effect of over 45% in size)
Chain of Thyrotropin receptor (Homo sapiens) (P16473 whole entry, looked up): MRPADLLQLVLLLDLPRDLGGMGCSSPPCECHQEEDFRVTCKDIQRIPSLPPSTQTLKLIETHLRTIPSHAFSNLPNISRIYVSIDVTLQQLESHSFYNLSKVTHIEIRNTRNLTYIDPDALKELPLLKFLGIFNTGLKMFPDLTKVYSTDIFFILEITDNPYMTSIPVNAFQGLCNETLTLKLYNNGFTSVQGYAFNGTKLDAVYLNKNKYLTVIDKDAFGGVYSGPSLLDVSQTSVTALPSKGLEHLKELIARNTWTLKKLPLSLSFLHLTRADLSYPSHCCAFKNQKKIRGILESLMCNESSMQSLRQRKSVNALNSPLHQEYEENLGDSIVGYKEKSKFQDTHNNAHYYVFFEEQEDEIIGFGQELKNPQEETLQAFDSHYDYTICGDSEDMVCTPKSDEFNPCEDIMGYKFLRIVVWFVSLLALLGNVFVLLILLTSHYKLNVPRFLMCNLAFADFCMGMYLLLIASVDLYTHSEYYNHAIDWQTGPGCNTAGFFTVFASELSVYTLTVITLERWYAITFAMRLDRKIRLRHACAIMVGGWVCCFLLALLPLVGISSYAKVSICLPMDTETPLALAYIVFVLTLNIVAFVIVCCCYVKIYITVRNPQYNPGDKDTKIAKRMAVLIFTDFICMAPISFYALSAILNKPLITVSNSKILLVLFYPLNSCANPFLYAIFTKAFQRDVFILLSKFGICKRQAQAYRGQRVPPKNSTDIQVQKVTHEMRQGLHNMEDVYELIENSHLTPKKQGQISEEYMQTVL
Method in brief: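 A cell-based cAMP HTRF format was run in TSHR-transfected HEK293 cells, 800 per well. Treatment: 30 min, room temperature. Detection: 1 h with labelled cAMP and anti-cAMP cryptate. Concentration-response over 15 points, three replicates.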

[9] = qHTS assay to identify small molecule agonists of the hypoxia (HIF-1) signaling pathway - cell viability counter screen (AID 1224844; calls by dose curve; also: nearly all actives have a fitted effect of over 50% in size)
Method in brief: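 Same wells as the HIF-1 reporter screen; ME-180 cells carrying HRE-bla, 17 hr treatment at 37C; CellTiter-Glo luminescence read after 30 min at room temperature.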

[10] = qHTS assay to identify small molecule agonists of H2AX (AID 1224845; active = well fitted activation curve with a large enough effect in the signal ratio in the repeat runs, not every such curve was filed as active; the % refers to the signal ratio)
Method in brief: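 Phospho-H2AX Ser139 measured by HTRF (ex 320 nm; em 665 and 620 nm) after 24 hr antibody incubation. Compounds, 15 concentrations, 0.76% DMSO, were applied to CHO-K1 cells for 3hr at 37C before lysis.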

[11] = qHTS assay to identify small molecule agonists of the hypoxia (HIF-1) signaling pathway (AID 1224846; active = well fitted activation curve with a large enough effect in the signal ratio in the repeat runs, not every such curve was filed as active; the % refers to the signal ratio)
Method in brief: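 In ME-180 cells bearing an HRE-bla construct, 17 h treatment with DMSO-dissolved compounds at 37C was followed by CCF4-AM loading to quantify reporter induction.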

[12] = qHTS assay to identify small molecule agonists of H2AX - cell viability counter screen (AID 1224847; calls by dose curve; also: top concentration of the series differs between compounds; nearly all actives have a fitted effect of over 30% in size)
Method in brief: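 Viability of CHO-K1 (wild type) cells after 3 hr compound exposure was measured by CellTiter-Glo luminescence.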

[13] = qHTS RealTime-Glo MT Cell Viability Assay in HepG2 cells - 24 hour (AID 1224867); also: nearly all actives have a fitted effect of over 50% in size
Method in brief: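 Cell number in HepG2 cultures estimated from NanoLuc luminescence generated by metabolic reduction of a prosubstrate by living cells. The homogeneous, nonlytic format allowed repeated reads at 0, 8, 16, 24, 32 and 40 h of compound exposure.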

[14] = qHTS RealTime-Glo MT Cell Viability Assay in HEK293 cells - 32 hour (AID 1224868); also: top concentration of the series differs between compounds; nearly all actives have a fitted effect of over 50% in size
Method in brief: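 Homogeneous bioluminescent viability format in HEK293 cells (600 cells/well). Following 5 h at 37 C/5% CO2, 23 nL compound was pintooled; the signal was measured repeatedly during 40 h incubation.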

[15] = A CellTox Green Cytotoxicity Assay to monitor cytotoxicity in HEK293 cells - 0 hour (AID 1224869); also: nearly all actives have a fitted effect of over 50% in size
Method in brief: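 Homogeneous no-lysis format: HEK293 cell suspension mixed with CellTox Green reagent, seeded, incubated 5 h at 37 C/5% CO2, then dosed by pintool with compound in DMSO.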

[16] = qHTS RealTime-Glo MT Cell Viability Assay in HepG2 cells - 40 hour (AID 1224870); also: nearly all actives have a fitted effect of over 50% in size
Method in brief: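 Real-time viability: cells seeded at 600 per well together with NanoLuc and cell-permeant prosubstrate, compounds added after 5 h incubation. Luminescence tracked at 0, 8, 16, 24, 32 and 40 h of exposure.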

[17] = qHTS assay to identify small molecule antagonists of the estrogen related receptor signaling pathway with the pleiotropic PPARgamma coactivator (PGC) from Tox21 10K library (AID 1224841; call rule not given here)
Method in brief: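 In the PGC/ERR line, DMSO solutions of test chemicals are pin-delivered to 2,000 cells/well six hours after dispensing. Following eighteen hours' incubation, One-Glo reagent is added and luminescence recorded.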

[18] = qHTS assay to identify small molecule agonists of the estrogen related receptor signaling pathway with the pleiotropic PPARgamma coactivator (PGC) from Tox21 10K library (AID 1224842); also: nearly all actives have a fitted effect of over 15% in size
Method in brief: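 Luminescence from One-Glo (30 min, room temperature) measured after PGC/ERR cells had 18 h at 37 C with pinned compound (23 nL in DMSO). Cells had been seeded at 2,000 per well and pre-incubated 6 h.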

[19] = qHTS assay to identify small molecule antagonists of the estrogen related receptor (ERR) signaling pathway from Tox21 library (AID 1224848); also: nearly all actives have a fitted effect of over 50% in size
Method in brief: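 ERR cell line, 2,000 cells/well. 6 h settle, then compound (DMSO) added; 18 h at 37 C; ONE-Glo luminescence after 30 min RT.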

[20] = qHTS assay to identify small molecule agonists of the estrogen related receptor (ERR) signaling pathway from Tox21 library (AID 1224849; calls by dose curve; also: nearly all actives have a fitted effect of over 15% in size); conditions: ERR reporter cell line, ONE-Glo luciferase, 18 h; at 92.4 µM (top of the series) unless noted
Method in brief: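 Reporter cells (ERR, NTP source) treated with Tox21 10K compounds 18 h, 37 C. Readout: ONE-Glo luminescence, 30 min RT.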
% is scaled to controls: 0 for no effect and ±100 for the full control effect.

NC(=S)Nc1cccc2ccccc12
inactive: viability change, negative = cytotoxic [1] 1.64% [at 8.39 µM] | activity change, negative = inhibition [2] 2.89% [at 10.5 µM] | viability change, negative = cytotoxic [3] -0.893% [at 8.39 µM] | activity change, negative = cytotoxicity [4] -0.426% [at 8.39 µM] | activity, negative = inhibition [5] 3.74% [at 8.39 µM] | activation [6] 2.72% [at 8.39 µM] | viability change, negative = cytotoxic [7] 3.04% [at 8.39 µM] | activation [8] 1.3% [at 8.39 µM] | activity change, negative = cytotoxicity [9] -3.12% [at 6.97 µM] | activation (H2AX phosphorylation) [10] 4.19% [at 14 µM] | activation [11] 1.15% [at 7.01 µM] | activity change, negative = cytotoxicity [12] 1.9% [at 14 µM] | activity change, negative = cytotoxicity [13] 1.73% [at 6.97 µM] | activity change, negative = cytotoxic [14] 15.6% [at 6.97 µM] | cytotoxicity [15] 0.823% [at 6.97 µM] | activity change, negative = cytotoxic [16] -4.8% [at 6.97 µM]

N#CCN(CC#N)CCN(CC#N)CC#N
inactive: Potency [1] | Potency [2] | outcome [3] | outcome [4] | Potency [5] | Potency [6] | outcome [7] | outcome [8] | Potency [9] | outcome [13] | Potency [14] | Potency [15] | Potency [16]

CNC(=O)c1c(I)c(NC(=O)CCCCC(=O)Nc2c(I)c(C(=O)O)c(I)c(C(=O)NC)c2I)c(I)c(C(=O)O)c1I
inactive: Potency [1] | Potency [2] | outcome [3] | outcome [4] | Potency [5] | Potency [6] | outcome [7] | Potency [17] | Potency [18] | Potency [9] | outcome [10] | outcome [11] | Potency [12] | Potency [19] | activity change, positive = activation [20] 8.83% [at 42.5 µM] | outcome [13] | Potency [14] | Potency [15] | Potency [16]

COc1cc(CCC(C)=O)ccc1O
inactive: Potency [1] | Potency [2] | outcome [3] | outcome [4] | Potency [5] | Potency [6] | outcome [7] | Potency [17] | Potency [18] | outcome [8] | Potency [9] | outcome [10] | Potency [12] | Potency [19] | activity change, positive = activation [20] 3.47% | outcome [13] | Potency [14] | Potency [15]

CCCOc1ccccc1-c1nc2n[nH]nc2c(=O)[nH]1
inactive: Potency [1] | Potency [2] | outcome [3] | outcome [4] | Potency [5] | Potency [6] | outcome [7] | outcome [8] | Potency [9] | outcome [10] | Potency [12] | outcome [13] | Potency [15] | Potency [16]

CC(C)(O)c1ccccc1
inactive: Potency [1] | Potency [2] | outcome [3] | outcome [4] | Potency [5] | Potency [6] | outcome [7] | Potency [17] | Potency [18] | outcome [10] | outcome [11] | Potency [12] | Potency [19] | outcome [13] | Potency [14] | Potency [15] | Potency [16]

CC(C)CCCC(C)CCCC(C)CCCCC(C)CCCC(C)CCCC(C)C (configuration not stated)
inactive: Potency [1] | Potency [2] | outcome [3] | outcome [4] | Potency [5] | Potency [6] | outcome [7] | outcome [8] | Potency [9] | outcome [10] | Potency [12] | outcome [13] | Potency [14] | Potency [15] | Potency [16]

CCCCCCCCC=O
inactive: Potency [1] | Potency [2] | outcome [3] | outcome [4] | Potency [5] | Potency [6] | outcome [7] | Potency [17] | Potency [18] | outcome [8] | Potency [9] | outcome [11] | Potency [12] | Potency [19] | activity change, positive = activation [20] -1.48% | outcome [13] | Potency [14] | Potency [15] | Potency [16]

NCCN1CCNC1=O
inactive: Potency [1] | Potency [2] | outcome [3] | outcome [4] | Potency [5] | Potency [6] | outcome [7] | outcome [8] | Potency [9] | outcome [11] | Potency [12] | outcome [13] | Potency [14] | Potency [15] | Potency [16]

CC(C=O)Cc1ccc(C(C)C)cc1 (configuration not stated)
inactive: Potency [1] | Potency [2] | outcome [3] | outcome [4] | Potency [5] | Potency [6] | outcome [7] | outcome [8] | Potency [9] | outcome [10] | Potency [14] | Potency [15] | Potency [16]

CCCC(C)CO (configuration not stated)
inactive: Potency [1] | Potency [2] | outcome [3] | outcome [4] | Potency [5] | Potency [6] | outcome [7] | outcome [8] | Potency [9] | outcome [10] | Potency [12] | outcome [13] | Potency [14] | Potency [15] | Potency [16]

CCC(C)(C)C1CCC(OC)CC1 (configuration not stated)
inactive: Potency [1] | Potency [2] | outcome [3] | outcome [4] | Potency [5] | Potency [6] | outcome [7] | Potency [17] | Potency [18] | outcome [8] | Potency [9] | outcome [10] | outcome [11] | Potency [12] | Potency [19] | activity change, positive = activation [20] -1.91% | outcome [13] | Potency [14] | Potency [15] | Potency [16]

CCCc1ccccc1O
inactive: Potency [1] | Potency [2] | outcome [3] | outcome [4] | Potency [5] | Potency [6] | outcome [7] | outcome [8] | Potency [9] | outcome [10] | outcome [11] | Potency [12] | outcome [13] | Potency [14] | Potency [15] | Potency [16]

Fc1ccccc1-c1ccccc1
inactive: Potency [1] | Potency [2] | outcome [3] | outcome [4] | Potency [5] | Potency [6] | outcome [7] | outcome [8] | Potency [9] | outcome [11] | outcome [13] | Potency [14] | Potency [15] | Potency [16]

CCN(CC)S(=O)(=O)c1ccc(C(=O)O)cc1
inactive: Potency [1] | Potency [2] | outcome [3] | outcome [4] | Potency [5] | Potency [6] | outcome [7] | outcome [8] | Potency [9] | outcome [10] | outcome [11] | outcome [13] | Potency [15] | Potency [16]

O=c1[nH]c2ccccc2c(=O)n1CCCl
inactive: Potency [1] | Potency [2] | outcome [3] | outcome [4] | Potency [5] | Potency [6] | outcome [7] | Potency [17] | Potency [18] | outcome [8] | outcome [10] | outcome [11] | Potency [12] | Potency [19] | activity change, positive = activation [20] -3.42% [at 42.5 µM] | outcome [13] | Potency [14] | Potency [15] | Potency [16]
